Source: PubChem
An excerpt weighted towards active compounds, which were near 2.7% of everything screened.
KDM5B inh = Primary screen for KDM5B Histone Demethylases FDH-coupled qHTS | Lysine-specific demethylase 5B (Homo sapiens), Q9UGL1 | KDM5B demethylase, FDH-coupled NADH fluorescence (FDH is formaldehyde dehydrogenase) | Potency, µM (highest dose often 57.7 µM), actives largely listed as inhibitors | hit rate 2.6% among 220,000; active means well fitted inhibition curve with a large enough effect; inconclusive means small, poorly fitted or top-dose-only effect; inactive means no such curve, though single readings can be large or run the other way; further: nearly all actives have a fitted effect of over 70% in size
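Measured: NADH fluorescence change, 30 min, RT. System: KDM5BΔAP 200 nM final, H3K4me3 peptide, α-KG, Fe(II), ascorbate, NAD⁺ plus FDH, pH 7.5 HEPES. Compounds: titrated, 10 min pre-incubation with enzyme.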
IP6K1 inh = Primary qHTS assay for small molecule inhibitors of Inositol hexaphosphate kinase 1 (IP6K1); Inositol hexakisphosphate kinase 1 (Homo sapiens), Q92551; IP6K1 kinase, ADP-Glo luminescence, 2 h; active compounds read low; activity change, % (series mostly up to about 58 µM); hit rate 0.81% among 140,000; AID 1645851, 2021; in the data active means activity change below about -25%
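ADP-Glo luminescence measures ADP made by human IP6K1 during a 2 h RT reaction with ATP/IP6 (mix at 1.3 mM/130 uM); top library doses 57.5 and 19.1 uM final.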
Hits are given with their value; i = inactive; ? = inconclusive; nt = no result given.

SMILES	KDM5B inh	IP6K1 inh
COc1ccccc1-c1nc(C(=O)N2CCOCC2)n2ccccc12	89µM	i
Cc1cccc(CNC(=O)c2cc3c(N4CCSCC4)nc(C)cn3n2)c1	?	i
COc1cccc(Nc2nc(-c3ccc([N+](=O)[O-])cc3)nc3ccccc23)c1	i	nt
Cc1ccc(-c2cc(C(=O)NCc3c(C)cc(C)[nH]c3=O)c3c(c2)N(C(C)C)CCO3)cc1	25µM	i
FC(F)(F)c1ccc(Cl)c(N/N=C/c2cccc(Br)c2)c1	i	nt
CCCCCSc1nc2c(c(=O)[nH]c(=O)n2C)n1CCCc1ccccc1	i	nt
CCCc1noc(-c2ccn3c(CNC(=O)c4ccc(C)c(F)c4)nnc3c2)n1	28µM	i
CN(Cc1ccccc1)C(=O)c1ccc2c(c1)NC(C)(COc1ccccc1)CO2 (stereo unspecified)	40µM	i
COc1ccc2nc([C@H]3CCN(CCCc4ccccc4)C3)[nH]c2c1	?	i
O=C(CCCc1ccccc1)N1CCC(Cc2noc(-c3ccccc3)n2)C1 (stereo unspecified)	nt	i
O=C(Nc1ccc2ncnc(N3CCCC3)c2c1)c1cccc(Br)c1	32µM	i
Cc1cc(C)c(CNC(=O)c2cc(-c3ccc(CN4CCOCC4)cc3)cc3c2cnn3C2CCCC2)c(=O)[nH]1	nt	i
Cc1ccc2c(c1)C(c1ccccc1)N(C(=O)c1ccccc1F)CC(=O)N2 (stereo unspecified)	?	i
Cc1cc(C)c(CNC(=O)c2nc(-c3ccc(F)cc3)cc3c2ccn3C(C)C)c(=O)[nH]1	i	i
O=c1c2nc(-c3cccnc3)ccc2ncn1-c1ccc(F)cc1F	i	i
COc1ccccc1C(=O)N1CCn2c(nn(-c3ccc(C(F)(F)F)cc3)c2=O)C1	79.4µM	i
CN(C)CCN(C)C(=O)c1ccc(-c2ncc3cnc(-c4ccccc4)cn23)cc1	31.6µM	i
COc1ccc2nc([C@H]3CCN(C(C)C)C3)[nH]c2c1	32µM	i
CN(CC(=O)NC1CCCCNC1=O)Cc1cccc(F)c1 (stereo unspecified)	i	nt
O=C(NCC(O)c1cccc(Cl)c1)Nc1nnc(C2CC2)s1 (stereo unspecified)	i	nt
CC(C)Cc1nc2nccc(-c3ccsc3)n2n1	28µM	i
COCC(=O)NC1CCN(C(=O)c2ccc(-c3cccs3)cc2)CC1	nt	i
Cc1noc2c(-c3cccnc3NCc3cccnc3)cc(-c3ccccc3)nc12	?	i
COc1ccccc1-c1cnc(Nc2cncnc2)c2c1CCO2	i	i
O=C(NC1CCCCC1)C1(CCO)CC12CCN(c1ncccn1)CC2 (stereo unspecified)	nt	i
SMILES	KDM5B inh	IP6K1 inh
COc1ccc(-c2nc(-c3ccc(S(=O)(=O)N4CCCC4)cc3)cs2)cc1OC	i	nt
O=c1[nH]nc(-c2ccco2)c2c1Nc1nnnn1C2c1ccc(Cl)cc1Cl (stereo unspecified)	i	nt
O=C(CSc1nc2nc[nH]c2c(=O)[nH]1)c1ccc(Br)cc1	i	nt
CC(=O)NCCNC(=O)c1ccc(-c2ncc3cnc(-c4cccc(F)c4)cn23)cc1	28µM	i
O=C(COC(=O)C1(c2ccccc2F)CCCC1)Nc1ccc(C(F)(F)F)cc1[N+](=O)[O-]	i	nt
Cc1cc(NC(=O)c2ccc3c(c2)OCCN(C2CCC2)C3)ccc1F	i	i
CCC(=O)Nc1ccc(-c2c(-c3cc(OC)cc(OC)c3)nn(-c3ccc(C)cc3)c2OC(C)=O)cc1	28µM	i
CCOCCCNC(=O)/C(C#N)=C\c1cccc(F)c1	i	nt
CCc1ccccc1NC(=O)C1c2ccccc2C(=O)N(CCOC)C12CCCC2 (stereo unspecified)	i	i
Cc1ccccc1CN1CCN(C(=O)c2ccc3ccccc3n2)CC1	i	nt
CCCn1cc(-c2ccnc(NC3CCN(Cc4ccccn4)CC3)n2)c(C)n1	28µM	i
COc1ccc(C(=O)Nc2ccc(-c3noc([C@@H]4CCCN4Cc4ccc(F)c(F)c4)n3)cn2)cc1	28.2µM	i
O=C(NCC(F)(F)F)c1cc(Br)cn2ccnc12	35µM	i
O=C(Nc1ccc(Cl)cc1)N1CCc2nc(C3CC3)nc(-c3ccc(Cl)cc3)c2C1	?	i
CCCC1CN(Cc2cccc(F)c2)C(=O)c2ccc(C)nc2O1 (stereo unspecified)	nt	i
CCOc1ccccc1C(=O)N1C[C@@H](CO)[C@@H]2Oc3ccc(Cl)cc3[C@@H]21	nt	i
Cc1onc(-c2ccccc2)c1-c1ccc(S(N)(=O)=O)cc1	nt	i
CC(=O)c1c(C)nn(CC(=O)N2CCN3C(=O)CN(C)C(=O)C3C2)c1C (stereo unspecified)	i	i
COCc1nc2nccc(-c3ccc(Br)s3)n2n1	i	i
CC1(CNc2ccccc2)COc2ccc(C(=O)N3CCN(c4ccccn4)CC3)cc2N1 (stereo unspecified)	?	i
COc1cccc(CN2CCc3nc(C(=O)NCC4CC4)oc3CC2)c1	39.8µM	i
c1csc(-c2nc3nccc(-c4cccs4)n3n2)c1	?	i
